{"source": "PubChem BioAssay AID1259389", "about": "(Center for Chemical Genomics, University of Michigan, 2018)", "note": "The campaign covered roughly 100,000 compounds. About 620 (0.62%) were called active. This excerpt belongs to a sample that is enriched for actives. A number with no mark means an inactive call. The calls were made as follows: active = z-score of 3 or more in at least 2 runs; inactive = the rest."}
{"assay": "TAR RNA-Tat peptide displacers, HIV-1, primary screen, biochemical, FRET, FAM/TAMRA-labeled Tat (AID 1259389)", "conditions": "HIV-1 TAR RNA, Tat peptide displacement FRET; stronger effect = higher value"}
{"smiles": "O=C(CSc1nnc2scc(-c3ccccc3)n12)N1CCOCC1", "z-score": 0.4}
{"smiles": "O=c1[nH]c(SCc2ccccc2)nnc1-c1ccccc1", "z-score": -0.2}
{"smiles": "O=C1CSc2ccc(S(=O)(=O)NCc3ccccc3)cc2N1", "z-score": 0.46}
{"smiles": "CC(=O)N1N=C(c2cc(C3CC3)nc3ccccc23)OC1c1ccc([N+](=O)[O-])s1", "note": "(stereo unspecified)", "z-score": 2.1}
{"smiles": "Cc1ccc(Nc2nc(NCc3ccco3)nc3c2cnn3C)c(C)c1", "z-score": "3.66 (active)"}
{"smiles": "CCNc1nc(NCCN(C)C)nc2c1cnn2C", "z-score": 1.49}
{"smiles": "CC(C)OC(=O)c1ccc(N2CC(O)=C(c3nc4ccccc4n3C)C2=N)cc1", "z-score": -0.32}
{"smiles": "CCCS(=O)(=O)Nc1cccc(-c2ccc(S(=O)(=O)CC)nn2)c1", "z-score": -0.4}
{"smiles": "Cc1ccc(S(=O)(=O)Nc2cccc(-c3cn4ccccc4n3)c2)cc1C", "z-score": 0.58}
{"smiles": "COc1cccc(Nc2c(O)c(=O)c2=O)c1", "z-score": -0.8}
{"smiles": "CCn1c(C(C)N2CCCCC2)nc2ccccc21", "note": "(stereo unspecified)", "z-score": 1}
{"smiles": "O=C(Nc1nc2nc(-c3ccccc3)cc(=O)n2[nH]1)C1CC1", "z-score": 2.82}
{"smiles": "COCCNc1c(-c2ccc(Cl)cc2)c(=O)c1=O", "z-score": 0.52}
{"smiles": "CCCC(=O)Nc1ccc2nc(SCc3cc(=O)n4nc(C)sc4n3)sc2c1", "z-score": 0.47}
{"smiles": "COc1ccc(N2CSC3=C(C#N)C(c4cccc(Br)c4)CC(=O)N3C2)cc1", "note": "(stereo unspecified)", "z-score": -0.77}
{"smiles": "Cc1noc2ncnc(N3CCCC(C(=O)Nc4ccccn4)C3)c12", "note": "(stereo unspecified)", "z-score": 0.85}
{"smiles": "Cc1[nH]c2ccccc2c1C(=O)C(=O)N(C)c1ccccc1", "z-score": -0.5}
{"smiles": "Cc1cc(NS(=O)(=O)c2ccc3[nH]c(=O)ccc3c2)ccc1Br", "z-score": "3.75 (active)"}
{"smiles": "CCC(C)NC(=O)c1ccc2c(=O)n(C)c3n[nH]c(=O)n3c2c1", "note": "(stereo unspecified)", "z-score": -1.23}
{"smiles": "O=C(CSc1ccc(-c2cccs2)nn1)Nc1ccc(Br)cc1", "z-score": 2.14}
{"smiles": "O=C(NCc1ccc2c(c1)OCO2)c1sc2ncccc2c1-n1cccc1", "z-score": 0.34}
{"smiles": "COc1cc(Br)c(CCn2c(=O)[nH]c(=O)c3sc(N)nc32)cc1OC", "z-score": "28.5 (active)"}
{"smiles": "Cc1n[nH]c(C)c1Nc1nc(-c2ccc(O)c(O)c2)cs1", "z-score": "28.7 (active)"}
{"smiles": "O=C(NCc1ccc2c(c1)OCO2)C(=O)c1c[nH]c2ccccc12", "z-score": -0.39}
{"smiles": "Cc1ccc2cc(-c3noc(CCC(N)=O)n3)c(=O)[nH]c2c1", "z-score": "6.88 (active)"}
{"smiles": "Cn1c(=O)oc2cc(S(=O)(=O)CCC(=O)Nc3cccc(F)c3)ccc21", "z-score": 0.47}
{"smiles": "O=c1c(NC2CCCC2)c(-c2ccc3c(c2)CCCC3)c1=O", "z-score": -0.58}
{"smiles": "CCOc1ccccc1NS(=O)(=O)c1cc2c3c(c1)C(C)C(=O)N3CCC2", "note": "(stereo unspecified)", "z-score": 2.12}
{"smiles": "Cc1cccc(C)c1OCc1cc(=O)n2nc(-c3ccco3)sc2n1", "z-score": "36.5 (active)"}
{"smiles": "COC(=O)c1ccc(C2C(C(=O)OC3CCCC3)=C(C)NC3=C2C(=O)CCC3)cc1", "note": "(stereo unspecified)", "z-score": 2.05}
{"smiles": "CCOC(=O)c1[nH]c(C)c(C(=O)NC2CCCC(C)C2C)c1C", "note": "(stereo unspecified)", "z-score": 0.78}
{"smiles": "CCCN1C(=O)c2cc3sccc3n2CC1(C)C(=O)NC1CCC(C)CC1", "note": "(stereo unspecified)", "z-score": 1.88}
{"smiles": "CCNc1nc(Nc2ccc(Cl)cc2C)c2cnn(C)c2n1", "z-score": 0.26}
{"smiles": "CCc1ccc(S(=O)(=O)Nc2cccc(-c3ccc(S(C)(=O)=O)nn3)c2)s1", "z-score": -0.88}
{"smiles": "CCN(CC)C(=O)CCc1nc(CN2CCN(S(=O)(=O)c3cccs3)CC2)no1", "z-score": -6.66}
{"smiles": "c1ccc(-c2nnc3sc(-c4ccc5c(c4)OCCO5)nn23)cc1", "z-score": -0.37}
{"smiles": "CCCS(=O)(=O)Nc1cccc(-c2cn3ccsc3n2)c1", "z-score": "15.9 (active)"}
{"smiles": "Cc1cccc(C(=O)OCc2cc(=O)n3nc(C)sc3n2)c1", "z-score": -0.36}
{"smiles": "CC(C)NC(=O)NCCn1cnc2cc(C(=O)N(C)C)ccc21", "z-score": -0.27}
{"smiles": "O=c1ccc2cc(S(=O)(=O)N3CCN(C4CCCCC4)CC3)ccc2[nH]1", "z-score": "18.9 (active)"}
{"smiles": "C#CCSc1nc2c(c(=O)[nH]1)C(c1ccc(OCCCC)cc1)CC(=O)N2", "note": "(stereo unspecified)", "z-score": -0.97}
{"smiles": "CC1=C(C(=O)OCc2ccccc2)C(c2ccc(O)cc2)C2=C(CC(C)(C)CC2=O)N1", "note": "(stereo unspecified)", "z-score": 1.82}
{"smiles": "O=C(CSc1ncc(S(=O)(=O)c2ccccc2)c(=O)[nH]1)Nc1cccc(F)c1", "z-score": -1.01}
{"smiles": "O=C(NCc1cccnc1)c1ccc(CN2CC(=O)N3CCCC3C2=O)cc1", "note": "(stereo unspecified)", "z-score": 1.95}
{"smiles": "NC(=O)Cn1c(=O)n(Cc2ccc(Cl)cc2)c(=O)c2cccnc21", "z-score": -0.39}
{"smiles": "CCC1Sc2ccc(S(=O)(=O)CCC(=O)NCCc3sccc3C)cc2NC1=O", "note": "(stereo unspecified)", "z-score": -0.87}
{"smiles": "CCCNS(=O)(=O)c1ccc2c(c1)oc(=O)n2CC(=O)OCC", "z-score": -3.16}
{"smiles": "Cn1c(=O)oc2cc(S(=O)(=O)N3CCC(C(=O)NCCC4=CCCCC4)CC3)ccc21", "z-score": -0.51}
{"smiles": "CCc1ccc(N2CCn3c2nc2c3c(=O)n(CC(=O)O)c(=O)n2C)cc1", "z-score": 3.43}
{"smiles": "Cc1nn(C)c(C)c1CNS(=O)(=O)c1ccc2c(c1)oc(=O)n2C", "z-score": 0.45}
{"smiles": "CCc1ccc(Nc2nn3c(=O)c4cc5c(cc4nc3s2)OCO5)cc1", "z-score": 3.98}
{"smiles": "Cc1cccc(NC(=O)c2cc3c(s2)-c2ccccc2S(=O)(=O)C3)n1", "z-score": 1.46}
{"smiles": "Nc1cc(=O)nc(SCc2ccccc2)n1Cc1ccco1", "z-score": 0.7}
{"smiles": "Cc1ccc(C)c(N2CCN(c3ncnc4sc(C(=O)O)c(C)c34)CC2)c1", "z-score": "4.41 (active)"}
{"smiles": "CCOc1ccc(C2CC(=O)N3CN(c4ccc(OC)cc4OC)CSC3=C2C#N)cc1OC", "note": "(stereo unspecified)", "z-score": -4.55}
{"smiles": "CCC(CC)C(=O)Nc1ccc(OCc2cc(=O)n3cccc(C)c3n2)cc1", "z-score": 2.07}
{"smiles": "Cc1cc2c3c([nH]c2cc1S(=O)(=O)Nc1ccccc1F)CC(C)(C)CC3=O", "z-score": 0.08}
{"smiles": "O=S(=O)(c1ccc(C2Nc3ccc(Cl)cc3C3C=CCC32)cc1)N1CCOCC1", "note": "(stereo unspecified)", "z-score": -2.45}
{"smiles": "CCC1CN(C(=O)Nc2ccccc2)c2ccccc2O1", "note": "(stereo unspecified)", "z-score": 1.11}
{"smiles": "CN(C)CCCNc1oc(-c2ccc(S(=O)(=O)N3CCc4ccccc4C3)cc2)nc1C#N", "z-score": "11.4 (active)"}
{"smiles": "COc1cccc(Nc2nc(-c3cc(OC)ccc3OC)no2)c1", "z-score": 1.24}
{"smiles": "O=C(Cn1nc(-c2ccccc2)c2cnc3cc4c(cc3c21)OCCO4)NC1CCCC1", "z-score": -0.04}
{"smiles": "Cc1nc(-c2ccc(C)c(S(=O)(=O)Nc3ccc(Cl)cc3F)c2)cs1", "z-score": 1.67}
{"smiles": "CC(C)CNc1oc(-c2ccc(S(=O)(=O)N3CCc4ccccc4C3)cc2)nc1C#N", "z-score": 0.36}
{"smiles": "NC(=O)C1CCN(c2nc3c(S(=O)(=O)c4cccc(Cl)c4)nnn3c3ccsc23)CC1", "z-score": 0.52}
{"smiles": "NC(=O)Cn1c(=O)n(CCCCC(=O)NCc2ccco2)c(=O)c2ccccc21", "z-score": -0.85}
{"smiles": "Cc1cc(-c2ccc(S(=O)(=O)N3CCc4ccccc4C3)s2)on1", "z-score": 0.06}
{"smiles": "Cc1ccc2occ(C3Nc4cc(C)c(C)cc4NC4=C3C(=O)CC(C)(C)C4)c(=O)c2c1", "note": "(stereo unspecified)", "z-score": 0.26}
{"smiles": "CCOC(=O)C1=C(C)NC2=C(C(=O)C(C(=O)OC)C(C)C2)C1c1ccc(C)s1", "note": "(stereo unspecified)", "z-score": 1.89}
{"smiles": "CC1CCN(S(=O)(=O)c2ccc3nc(Nc4cc(F)ccc4F)ccc3c2)CC1", "z-score": 1}
{"smiles": "CCOC(=O)C1CCN(C2C(=O)c3ccccc3N2C(C)=O)CC1", "note": "(stereo unspecified)", "z-score": 1.39}
{"smiles": "CCCOC(=O)C1=C(C)Nc2nnnn2C1c1cc(Br)ccc1OC", "note": "(stereo unspecified)", "z-score": -6.75}
{"smiles": "CC1CCC(NC(=O)C2(C)Cn3c(cc4occc43)C(=O)N2CCN(C)C2CCCCC2)CC1", "note": "(stereo unspecified)", "z-score": 0.99}
{"smiles": "CC(C)NC(=O)c1sc(=S)n2c1[nH]c(=O)c1ccc(C(=O)NCCN(C)C)cc12", "z-score": "7.52 (active)"}
{"smiles": "O=C(O)c1[nH]c2ccccc2c1-n1cccc1", "z-score": "13.1 (active)"}
{"smiles": "CCNC(=O)C1=CC(c2cccs2)=NS(=O)(=O)N1C", "z-score": 1.38}
{"smiles": "Cc1ccc(-c2ncnc3c(C#N)c4ccccn4c23)cc1", "z-score": 2.39}
{"smiles": "CC(CNc1c(-c2ccc(Cl)cc2)c(=O)c1=O)c1ccccc1", "note": "(stereo unspecified)", "z-score": -0.61}
{"smiles": "COc1cc(NC(=O)NCC2CCCO2)cc2sc(NS(=O)(=O)c3ccccc3)nc12", "note": "(stereo unspecified)", "z-score": 0.36}
{"smiles": "Nc1ccc(-c2cc(=O)n3[nH]cnc3n2)cc1", "z-score": "10.6 (active)"}
{"smiles": "Cc1nc2c3cccnc3nn2c(C)c1CCC(=O)NC1CCCCC1", "z-score": 0.03}
{"smiles": "CC(C)OCCCNc1c(-c2ccc(C(C)C)cc2)c(=O)c1=O", "z-score": "10.9 (active)"}
{"smiles": "O=C1COc2cc(S(=O)(=O)CCC(=O)N3CCCC3)c(Cl)cc2N1", "z-score": 0.78}
{"smiles": "O=C(CSc1nnc(-c2ccco2)c(-c2ccco2)n1)Nc1ccc(Br)cc1", "z-score": "24.6 (active)"}
{"smiles": "O=C(C1CCN(S(=O)(=O)c2ccc3[nH]c(=O)ccc3c2)CC1)N1CCCC1", "z-score": 0.85}
{"smiles": "COc1ccccc1C1Nc2ccc(C(=O)O)cc2C2C3CCC(C3)C12", "note": "(stereo unspecified)", "z-score": 8.02}
{"smiles": "CC1Sc2ccc(S(=O)(=O)N(C)c3ccc(Br)cc3)cc2NC1=O", "note": "(stereo unspecified)", "z-score": 1.17}
{"smiles": "O=S(=O)(c1ccc(Cl)cc1)c1nnn2c1nc(NC1CCCC1)c1sccc12", "z-score": "7.09 (active)"}
{"smiles": "CSc1cccc(NC(=O)N2c3ccccc3NC3=C(C(=O)CCC3)C2c2ccco2)c1", "note": "(stereo unspecified)", "z-score": 0.6}
{"smiles": "CC1CCCCC1NC(=O)C1(C)Cn2c(cc3sccc32)C(=O)N1Cc1ccco1", "note": "(stereo unspecified)", "z-score": 2.7}
{"smiles": "O=C(O)C1Nc2ccc(Cl)cc2C2C=CCC12", "note": "(stereo unspecified)", "z-score": "42 (active)"}
{"smiles": "Cc1ccc2cc(-c3noc(CC(C)C)n3)c(=O)[nH]c2c1", "z-score": -1.58}
{"smiles": "CCN(c1cccc(C)c1)c1c(-c2ccc(C)c(C)c2)c(=O)c1=O", "z-score": 1.19}
{"smiles": "CCN1CCN(c2ncnc3sc(C(=O)N4CCC(N5CCCCC5)CC4)c(C)c23)CC1", "z-score": 1.72}
{"smiles": "COc1cccc(C2CC(=O)N3CN(c4ccc(Br)cc4)CSC3=C2C#N)c1", "note": "(stereo unspecified)", "z-score": -2.72}
{"smiles": "CCSc1nc2c(c(=O)[nH]1)C(c1ccc(OC)c(Br)c1)CC(=O)N2", "note": "(stereo unspecified)", "z-score": 1.43}
